Screening data (PubChem BioAssay)
PLK1 PBD block = PLK1 (human) polo-box domain binding inhibition. Plk1 PBD binding of FITC phosphopeptide, fluorescence polarization. P53350. Potency, µM, inactives show max response, negative = inhibition, usual class: inhibitors. AID 720504. 360,000 tested, 2.8% active; further: series mostly up to about 57 µM; on the % scale 0 is the no-effect control and ±100 the full control effect; nearly all actives have a fitted effect of over 65% in size
BAZ2B inh = inhibitors of human BAZ2B bromodomain. Q9UIF8. AlphaScreen BAZ2B-H3K14Ac peptide displacement. Potency, µM (titrated, usually from 114 µM), for the others: top-dose activity change, negative = inhibition, most hits filed as inhibitors. 360,000 tested, 4.4% active; further: on the % scale 0 is the no-effect control and ±100 the full control effect; nearly all actives have a fitted effect of over 60% in size
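BAZ2B 50 nM plus b-H3(5-23)K14Ac 50 nM, PBS pH 7.4/0.01% Tween-20, 30 min RT; compound added (max 110 uM), 30 min RT; streptavidin donor/Ni-chelate acceptor beads 10 ug/mL final, 20 min dark; AlphaScreen read.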
G9a inh = G9a (human) methyltransferase inhibition; Q96KQ7; G9a H3K9 monomethylation, AlphaScreen, 2 h; Potency, µM (highest dose often 102 µM), without a hit: top-dose activity, negative = inhibition, usual class: inhibitors; 350,000 tested, 8.8% active; further: on the % scale 0 is the no-effect control and ±100 the full control effect; nearly all actives have a fitted effect of over 75% in size
Target sequence (Q96KQ7 913-1193 limits assumed): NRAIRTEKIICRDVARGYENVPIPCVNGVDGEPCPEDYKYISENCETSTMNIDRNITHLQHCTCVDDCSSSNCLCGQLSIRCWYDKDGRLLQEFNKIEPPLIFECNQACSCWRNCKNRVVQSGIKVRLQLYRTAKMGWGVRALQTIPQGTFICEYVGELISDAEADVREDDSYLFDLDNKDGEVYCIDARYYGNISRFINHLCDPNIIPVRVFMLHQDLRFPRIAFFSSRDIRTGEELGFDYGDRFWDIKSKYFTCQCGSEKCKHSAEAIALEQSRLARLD
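Enzyme 20 nM + cpd, 15 min RT; add b-H3K9 pep 500 nM / SAM 20 uM; 2 h RT; anti-H3K9me1 Ab 0.5 ug/mL + SA donor / anti-rabbit acceptor beads 20 ug/mL each, 10 min; AlphaScreen read.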
Sfp inh = inhibitors of Bacillus subtilis Sfp phosphopantetheinyl transferase; Q9F4F7; Biochemical Sfp PPTase activity, qHTS; Potency, µM, for the others: largest response in the series, negative = inhibition, actives largely listed as inhibitors; 310,000 tested, 3.5% active;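 further: the enzyme is Sfp with the accession as filed and its product quenches rhodamine fluorescence; 0% = enzyme reaction without inhibitor and -100% = no enzyme wells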
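Step 1, compound plus 15 nM Sfp-PPTase, 15 min, room temperature. Step 2, add rhodamine-CoA (5 uM) and BHQ-2-YbbR (12.5 uM). Step 3, read 525/598 nm fluorescence at 0 and 30 min.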
JMJD2A Tudor = JMJD2A Tudor domain (human) inhibition. AlphaScreen JMJD2A-Tudor / H3K4me3 peptide binding. Potency, µM (titrated, usually from 114 µM), for the others: top-dose activity change, negative = inhibition, actives largely listed as inhibitors. AID 504339. 390,000 tested, 4.4% active; further: on the % scale 0 is the no-effect control and ±100 the full control effect; nearly all actives have a fitted effect of over 50% in size
HP1b chromo inh = blocks HP1-beta chromodomain binding to methylated histone tails | Potency, µM (doses to about 114 µM), for the others: at the top dose activity change, negative = inhibition, most hits filed as inhibitors | 390,000 tested, 0.56% active | AlphaScreen HP1-beta / biotin-H3K9me3 peptide binding | AID 540317 | P83916; further: nearly all actives have a fitted effect of over 70% in size
Target sequence (P83916 whole entry, looked up): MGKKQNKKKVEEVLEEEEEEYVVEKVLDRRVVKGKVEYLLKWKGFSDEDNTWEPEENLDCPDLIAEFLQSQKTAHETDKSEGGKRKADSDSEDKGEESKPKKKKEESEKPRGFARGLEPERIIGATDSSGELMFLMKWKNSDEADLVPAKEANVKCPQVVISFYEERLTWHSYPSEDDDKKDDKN
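AlphaScreen: HP1-beta (50 nM) preformed 30 min with biotin-H3(1-18)K9me3 peptide (50 nM) in PBS pH 7.4, 0.01% Tween-20. Compound added for 30 min at RT, then streptavidin donor/nickel chelate acceptor beads (10 ug/mL) for 30 min.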
Starred values were filed as active, the others as inactive; u = inconclusive; x = no result given; [ ] = dose if it differs, or a comment. Most compounds without a hit are left out; they make up all but 12% or so of the library. The call rests on the fitted dose curve; in most records, active means well fitted curve in the direction sought with a large enough effect; inconclusive means small, poorly fitted or top-dose-only effect, or another doubt; inactive means no such curve, though single readings can be large; an effect the other way counts as inactive or inconclusive. Potency means the concentration at half of the fitted maximal effect.

SMILES	PLK1 PBD block	BAZ2B inh	G9a inh	Sfp inh	JMJD2A Tudor	HP1b chromo inh
O=C(CSc1nnc(Nc2ccccc2)s1)NCc1cccs1	-7%	0%	40µM*	6%	-4%	31%
Cc1cc(C)cc(N=c2c([N+](=O)[O-])nn(-c3ccc(Cl)cc3)n2O)c1	4%	u	u	9%	u	-27%
COC(=O)c1ccc(NC(=O)C(=O)NCCc2csc3nc(-c4ccccc4F)nn23)cc1	x	0%	3%[59 µM]	x	1%	22%[57 µM]
COc1ccc(NS(=O)(=O)c2ccc3oc(SCc4ccc(F)cc4)nc3c2)cc1	u	-3%	79µM*	10%	-26%	-5%
NCCCCCCNS(=O)(=O)c1cccc2ccccc12	x	x	x	22%	x	x
C/C(Cc1ccccc1)=N\NC(=O)CNC(=O)c1ccccc1	-9%	6%	24%[59 µM]	4%	-7%	34%
CCCOc1ccc(C2C(C(=O)c3ccc(C)o3)=C(O)C(=O)N2Cc2ccco2)cc1 (stereo not given)	-23%	u	50µM*	u	-29%	7%
CNC(=S)N1C2CCCC1CC(NC(=O)c1ccc(C)cc1)C2 (stereo not given)	-7%	x	x	x	-4%	42%
Cc1ccc(/C=N/n2c(-c3ccccn3)n[nH]c2=S)o1	-14%	5µM*	3.2µM*	28µM*	5.6µM*	u
O=C(Nc1ccccc1Oc1ccccc1)c1cc([N+](=O)[O-])ccc1Cl	-10%	u	u	-4%	u	-20%
CCOC(=O)c1cc(-c2ccc(C)cc2)n(CCC(=O)Nc2ccc(C(C)C)cc2)c1C	x	-17%	0%[59 µM]	x	-14%	25%
Cc1cccc(N2C(=O)CC(Sc3nccc(C)n3)C2=O)c1 (stereo not given)	-16%	11%	u	11%	-11%	48%
CCOC(=O)c1c(C)nc(C)c(C(=O)OCC)c1-c1ccco1	-3%	-34%	32µM*	-6%	79µM*	7%
COc1ccc(NC(=O)c2ccc(=O)[nH]c2)cc1S(=O)(=O)N1CCCCC1	x	7%	17%[59 µM]	-4%	x	x
C=CCn1c(=S)[nH]c2scc(-c3ccc(C)o3)c2c1=O	u	-1%	50µM*	28µM*	u	-11%
COCCNC(=O)C1CCCN(C(=O)c2cc(-c3cccs3)oc2C)CC1 (stereo not given)	-4%	x	x	x	x	x
Cc1ccccc1Nc1nc(-c2ccccc2)c(C(=O)Nc2cccnc2)s1	30µM*	4%	0%	18%	u	5%
COCCN(C(=O)COC(=O)/C=C/c1cccc(C(F)(F)F)c1)c1c(N)n(CC(C)C)c(=O)[nH]c1=O	5%	x	x	x	-8%	25%
CCOC(=O)C1=C(O)/C(=C\c2ccc(CNC(=O)C(=O)Nc3ccccc3)o2)N=C1C	-20%	56µM*	u	32µM*	u	1%
O=c1[nH]c(NCCCO)nc2c1C1(CCCC1)Cc1ccccc1-2	-5%	-5%	25%[59 µM]	-13%	-23%	7%
Cc1ccc2nc(/N=C(\N)NC(=O)N3c4ccccc4Sc4ccccc43)nc(C)c2c1	9%	-33%	50µM*	19%	-26%	-12%
O=C(c1ccc(Br)o1)N1N=C(c2ccc(Cl)cc2)CC1c1ccco1 (stereo not given)	-26%	u	50µM*	40µM*	u	u
O=C(CN1CCN(c2ccc(O)cc2)CC1)Nc1cc([N+](=O)[O-])ccc1Cl	-15%	u	5.6µM*	u	u	-21%
O=C(NCc1ccncc1)c1csc([C@@H]2C[C@H](O)[C@@H](CO)O2)n1	-16%	x	x	x	x	x
CCc1ccc(C(=O)c2cn(CC(=O)Nc3cc(C)ccc3C)c3nc(C)ccc3c2=O)cc1	x	-2%	2%[59 µM]	x	-31%	-8%
CC(C(=O)Nc1ccc(N(C)C)cc1)N1C(=O)c2ccccc2S1(=O)=O (stereo not given)	-11%	u	14µM*	x	45µM*	u
CN(C)C(=O)c1ccc(-c2nccc(-n3ccnc3)n2)cc1	x	x	6%[0.501 µM]	-6%	x	x
COc1cc(SC)ccc1C(=O)N1CCC(Cc2ccccc2)CC1	x	x	10µM*	-12%	x	x
CC(=O)c1ccc(OCC(=O)Nc2ccccc2N2CCCC2)cc1	-1%	u	x	4%	-26%	13%
CCOC(=O)C1=CN(Cc2cccc(-c3ccc(F)cc3)c2)S(=O)(=O)N(C)C1C (stereo not given)	-8%	x	x	x	19%	66%
